Reference: PubChem BioAssay AID651635 (National Center for Advancing Translational Sciences (NCATS), 2012)
In all, about 400,000 compounds went through this assay and about 1,900 (0.47%) were called active. Where a call stands in place of a potency, no number is given. About 14% were inconclusive and are not listed. Calls come from the whole dose curve; as a rule, active = well fitted cell-killing curve with a large enough effect; inconclusive = small, poorly fitted or top-dose-only effect, or effect the other way; inactive = no such curve, though single readings can be large or run the other way. For the sample, actives were picked, then their nearest neighbours and some compounds at random.

Experiment: Viability Counterscreen for Primary qHTS for Inhibitors of ATXN expression; note: nearly all actives have a fitted effect of over 40% in size
Conditions: S2 cells (HEK-293 line with an ATXN2-luciferase reporter) viability, CellTiter-Fluor protease fluorescence, 24 h; series mostly up to 56.7 µM
Description: Spinocerebellar ataxia type 2 (SCA2) is a multisystem neurodegenerative disease caused by a dominantly-acting mutation leading to expansion of a polyQ domain in the ataxin-2 protein (ATXN2). SCA2 patients develop progressive ataxia and later lose function in other neuronal systems. Prominent parkinsonian signs develop in some patients. Similar to many neurodegenerative disorders, no symptomatic or disease-modifying treatments are known.
The primary objective of the proposed research is to identify compounds inhibiting ATXN2 expression and to test them for efficacy in SCA2 mouse models. To this end, we have developed a cell-based assay paired with an in vivo mouse model using identical luciferase expression constructs. This approach takes advantage of an ATXN2-luciferase transgene, with the luciferase gene flanked by the upstream and downstream portions of the ATXN2 gene. This primary assay was tested against the NIH Molecular Libraries Small Molecule Repository (MLSMR).
NIH Chemical Genomics Center [NCGC]
NIH Molecular Libraries Probe Centers Network [MLPCN]
Assay Submitter (PI): Daniel Scoles, University of Utah
PROTOCOL TABLE (as described by Inglese J, Shamu CE and Guy RK. 2007)
SEQUENCE No. (e.g., 1, 2, 3, etc.); […] (e.g., Cells, Incubation, Reagent, etc.); VALUE; DESCRIPTION.
1; Cells; 4 uL; white, solid bottom, 1536-well Greiner assay plate.
2; Incubation; 2 hr; 37 degree C in 5% humidified CO2.
3; Compounds; 23 nL; Kalypsis pintool (Wako USA) equipped with a 1536-well pin head.
4; Incubation; 24 hr; 37 degree C in 5% humidified CO2.
5; Reagent; 1 uL; Gly-Phe-7-Amino-4-trifluoromethylcoumarin.
6; Incubation; 30 min; 37 degree C in 5% humidified CO2.
7; Detection; Fluorescence; ViewLux plate reader (PerkinElmer).
8; Reagent; 3 uL; SteadyGlo luciferase solution (Promega).
9; Incubation; 5 min; room temperature.
10; Detection; Luminescence; ViewLux plate reader (PerkinElmer).
NOTES (numbers refer to Sequence numbers above)
1. S2 cells expressing ATXN2-luciferase reporter were suspended in phenol-red free DMEM and dispensed in assay plates using a Multidrop Combi dispenser (Thermo Fisher Scientific).
2. Assay plates were incubated. Evaporation was prevented by covering assay plates with metal lids containing holes to allow gas diffusion.
3. […] Vehicle-only plates, with DMSO being pin-transferred to columns 5-48, were inserted uniformly at the beginning and the end of each library to monitor and record any shifts in assay performance.
5. 125 uM Gly-Phe-7-Amino-4-trifluoromethylcoumarin (MP Biomedicals) working concentration was used at a final concentration of 25 uM.
7. To assess cell viability; the assay plates were read using the ViewLux high-throughput CCD imager (PerkinElmer), wherein single end-point fluorescence measurement was acquired (excitation 405/10; emission 540/25 nm).
8. Detection reagent SteadyGlo Luciferase (Promega) was added to the assay plate.
10. Luminescence is then measured on the ViewLux imager equipped with a clear emission filter using a 2 sec exposure. All screening operations were performed on a fully integrated robotic system (Kalypsys) containing one RX-130 and two RX-90 anthropomorphic robotic arms (Staubli).
Inglese J, Shamu CE and Guy RK, Reporting data from high throughput screening of small molecule libraries, Nature Chemical Biology, 2007, 3(8): 438-441. doi.org/10.1038/nchembio0807-438.
Potency is the fitted concentration of half-maximal effect.

Q: Which Potency does the source give for `NC(=O)CSC1=Nc2ccccc2C2=NC(CCC(=O)NCc3ccc(F)cc3)C(=O)N12` (stereo not given) here?
A: inactive

Q: For `COc1ccccc1-c1nnc2n1N=C(c1ccc(OC(F)F)c(OCC3CC3)c1)CS2`, which Potency is on record?
A: inactive

Q: Which Potency does the source give for `Cc1ccc(CN2CC(N3CCC(Cc4ccccc4)CC3)CS2(=O)=O)cc1` (stereo not given) here?
A: inactive

Q: For `O=C(NCCc1ccccc1)c1cccc(NC(=O)c2ccccc2)c1`, which Potency is on record?
A: inactive

Q: With `Cc1ccc(S(=O)(=O)c2nc(-c3cccs3)oc2NCc2cccnc2)cc1` as the compound, how does the Potency read?
A: inactive

Q: For `Cc1nc2ccccc2nc(C)c1=NOCc1ccc(Cl)cc1Cl`, which Potency is on record?
A: inactive

Q: With `O=C(CCl)Nc1cccc(CP(=O)(c2ccccc2)c2ccccc2)c1` as the compound, how does the Potency read?
A: 14.1 µM (active)

Q: With `CC(C)C[C@H]1CNC(=S)N1C[C@H]1CCCN1C[C@H](Cc1ccc(O)cc1)N1C[C@H](Cc2ccc(O)cc2)N(CC2CCCCC2)C1=S` as the compound, how does the Potency read?
A: 31.6 µM (active)

Q: With `NC(=O)C1(Nc2ccccc2Cl)CCCC1` as the compound, how does the Potency read?
A: inactive

Q: Which Potency does the source give for `COc1ccccc1C1CN(CCNC(=O)C2=CCCC2)Cc2ccccc2O1` (stereo not given) here?
A: inactive

Q: Which Potency does the source give for `CCOC(=O)c1c(-c2ccc(-c3ccccc3)cc2)csc1NC(=O)CCC(=O)O` here?
A: inactive

Q: Which Potency does the source give for `CC(C)NC(=O)N1Cc2cc(C(=O)NCC(F)(F)F)nc(-c3cccc(-c4cc5ccccc5o4)c3)c2[C@@H]1CCO` here?
A: inactive

Q: With `O=C(NC(c1ccc(Cl)cc1)c1cnccn1)C1CCN(Cc2ccc(Cl)cc2)CC1` (stereo not given) as the compound, how does the Potency read?
A: inactive

Q: With `COc1ccc(C(NC(=O)C2CCN(CCCc3ccccc3)CC2)c2cccs2)cc1` (stereo not given) as the compound, how does the Potency read?
A: inactive

Q: With `CC(C)(C)C(=O)c1c(N)[nH]c(C(=O)c2ccccc2)c1-c1ccc(F)cc1` as the compound, how does the Potency read?
A: inactive

Q: Which Potency does the source give for `NC(N)=N/N=C/c1ccc(OCc2ccc(Cl)cc2Cl)cc1` here?
A: 35.5 µM (active)

Q: Which Potency does the source give for `Cc1ccc(-c2ccc(C(=O)N3CCc4nnc(CNC(=O)c5ccccc5)n4CC3)cc2)cc1` here?
A: inactive

Q: Which Potency does the source give for `Cc1cc(C)c2oc(C(=O)Nc3ccc(S(=O)(=O)N4CCCCCC4)cc3)cc(=O)c2c1` here?
A: inactive

Q: For `Cn1nc(-c2ccccc2)c2cc([N+](=O)[O-])ccc21`, which Potency is on record?
A: inactive

Q: For `CCOC(=O)c1scc(-c2ccccc2)c1S(=O)(=O)Nc1ccccc1F`, which Potency is on record?
A: inactive

Q: With `Cc1cccc(N2CCN(c3ccc(NC(=O)/C=C\C(=O)O)cc3)CC2)c1` as the compound, how does the Potency read?
A: inactive

Q: Which Potency does the source give for `COc1ccc(CCNC(=O)c2ccc(-n3c(C)cc4c3CCCC4)cc2)cc1OC` here?
A: inactive

Q: For `COCC(=O)Nc1cc(C(=O)N2CCCC(c3ccccc3)CC2)c2c(c1)nc(-c1ccncc1)n2C` (stereo not given), which Potency is on record?
A: inactive

Q: With `CCCCS(=O)(=O)c1oc(-c2cccs2)nc1S(=O)(=O)c1ccccc1` as the compound, how does the Potency read?
A: 3.16 µM (active)

Q: Which Potency does the source give for `COc1ccc(C2(Nc3cccc(F)c3)C(=O)c3ccccc3C2=O)cc1` here?
A: inactive

Q: With `O=C(Nc1cccc2cccnc12)c1ccc2sc([C@H]3C[C@H](O)[C@@H](CO)O3)nc2c1` as the compound, how does the Potency read?
A: inactive

Q: For `O=C(CN1C(=O)COc2ccc(S(=O)(=O)N3CCCCCC3)cc21)N1CCN(c2cccc(C(F)(F)F)c2)CC1`, which Potency is on record?
A: inactive

Q: For `NC(=O)CSc1oc(-c2cccs2)nc1S(=O)(=O)c1ccccc1`, which Potency is on record?
A: inactive

Q: With `Cc1ccc(-c2cnc(C(O)c3cc(Cl)cc(Cl)c3)[nH]2)cc1` (stereo not given) as the compound, how does the Potency read?
A: inactive

Q: With `CO[C@H]1[C@@H](O)[C@H](N)[C@@H](O[C@H]2O[C@H]([C@H](C)N)CC[C@H]2N)[C@H](O)[C@@H]1N(C)C(=O)CN` as the compound, how does the Potency read?
A: inactive

Q: For `CN(C)CCNC(=O)c1cccc(-c2cnc3c(NC=O)cc(-c4cccc(C(F)(F)F)c4)cn23)c1`, which Potency is on record?
A: inactive

Q: With `CC(C)C(=O)NC(C)c1nnc2n1CCN(Cc1cccc3ncccc13)CC2` (stereo not given) as the compound, how does the Potency read?
A: inactive

Q: With `O=C(/C=C/c1ccc(Cl)cc1)Nc1ccc(Br)cn1` as the compound, how does the Potency read?
A: inactive

Q: For `S=C(NCCCc1ccccc1)Nc1ccc(Br)cc1`, which Potency is on record?
A: inactive

Q: Which Potency does the source give for `COc1ccccc1-c1ccnc(-n2ncc(C(=O)NCCCN3CCOCC3)c2C)n1` here?
A: inactive

Q: For `CCOC(=O)[C@H](CCc1ccccc1)N[C@@H](C)C(=O)N1CC2(C[C@H]1C(=O)O)SCCS2`, which Potency is on record?
A: inactive

Q: Which Potency does the source give for `O=C1CC(c2ccccc2)=NN1c1ccc([N+](=O)[O-])cc1` here?
A: 21.2 µM (active)

Q: For `O=C(CC1N=C2c3ccccc3N=C(SCc3cccc(Cl)c3)N2C1=O)NCc1ccc2c(c1)OCO2` (stereo not given), which Potency is on record?
A: 31.6 µM (active)

Q: With `CCCS(=O)(=O)c1ncc(Cl)c(C(=O)Nc2scc(-c3ccccc3)c2C(=O)OCC)n1` as the compound, how does the Potency read?
A: 15.8 µM (active)

Q: For `O=c1c(CN2CCOc3ccc(CN4CCC(Oc5cccnc5)CC4)cc3C2)coc2ccccc12`, which Potency is on record?
A: 28.2 µM (active)

Q: For `O=C(COC(=O)CCc1c[nH]c(=O)[nH]1)Nc1ccccc1Cl`, which Potency is on record?
A: inactive

Q: With `Cc1ccc(CNC(=O)CSC2=Nc3ccccc3C3=NC(C)C(=O)N23)cc1` (stereo not given) as the compound, how does the Potency read?
A: inactive

Q: For `COc1ccc(Cl)cc1N(CC(=O)N/N=C/c1ccc(OCC(N)=O)cc1)S(C)(=O)=O`, which Potency is on record?
A: inactive

Q: Which Potency does the source give for `Cc1ccccc1-c1csc(C(O)c2cccc(Cl)c2)n1` (stereo not given) here?
A: inactive

Q: Which Potency does the source give for `O=C(C(=O)N1CCOc2ccc(CN3CCN(Cc4ccccn4)CC3)cc2C1)c1ccccc1` here?
A: inactive

Q: For `COc1ccc(CCNc2ncnc3sc(C(=O)N4CCCC4)c(C)c23)cc1OC`, which Potency is on record?
A: inactive

Q: With `COc1ccc(C(N)c2csc(NC(=O)Nc3cccc(C(F)(F)F)c3)n2)cc1` (stereo not given) as the compound, how does the Potency read?
A: 17.8 µM (active)

Q: For `CCc1ccc2c(c1)C1(NN=C(c3ccccc3)S1)C(=O)N2` (stereo not given), which Potency is on record?
A: 3.16 µM (active)

Q: For `Cc1ccc(C)c(C(O)c2ncc(-c3cccc4ccccc34)[nH]2)c1` (stereo not given), which Potency is on record?
A: inactive

Q: For `COC(=O)c1c(OCc2ccc(F)cc2)cc(=O)n2c1CCN(Cc1ccc3cccnc3c1)CC2`, which Potency is on record?
A: inactive

Q: For `NCCCNC(=S)NCCCN(Cc1ccc(Cl)cc1)c1ccc(Br)cn1`, which Potency is on record?
A: 35.5 µM (active)

Q: With `CC1=Nn2c(nnc2-c2ccccc2)SC1` as the compound, how does the Potency read?
A: inactive

Q: For `CN1CCN(c2ccc(NC(=O)c3cc(Cl)c4c(c3)OCCO4)cc2)CC1`, which Potency is on record?
A: inactive

Q: Which Potency does the source give for `CCOc1ccc(NS(=O)(=O)c2ccc(N)cc2)nn1` here?
A: inactive

Q: For `C[C@H]1C[C@H]2[C@@H]3CCC4=CC(=O)C=C[C@]4(C)[C@@H]3C(=O)C[C@]2(C)[C@@]1(O)C(=O)CO`, which Potency is on record?
A: inactive

Q: For `NC(Cc1ccccc1)c1csc(Nc2cc(Oc3ccccc3)ncn2)n1` (stereo not given), which Potency is on record?
A: 31.6 µM (active)

Q: Which Potency does the source give for `O=C(CSCc1ccccc1)Nc1ccccc1` here?
A: inactive

Q: Which Potency does the source give for `CO[C@H]1[C@H](NC(=O)C(C)C)c2ccccc2C12CCN(Cc1cnc(N(C)C)s1)CC2` here?
A: inactive

Q: For `O=C1NC(=O)C2C1C(c1ccc([N+](=O)[O-])cc1)=NN2Cc1ccccc1` (stereo not given), which Potency is on record?
A: inactive

Q: With `CCC1(C2CCN(C(=O)c3cccc(F)c3F)CC2)NC(=O)N(CCc2scnc2C)C1=O` (stereo not given) as the compound, how does the Potency read?
A: inactive
